Bioassay records deposited in PubChem BioAssay by National Center for Advancing Translational Sciences (NCATS).
In the library only some 8.8% were active in any assay of this set; here they are far more common.
Lamin A splicing: qHTS Assay for Modulators of Lamin A Splicing; 200,000 tested, 0.01% active; HeLa LMNA splicing GFP/RFP minigene ratio, 48 h; Potency, µM (highest dose often 46.1 µM), inactives show top-dose ratio change, negative = inhibition, usual class: inhibitors; active = well fitted inhibition curve with a large enough effect in the signal ratio, with a control signal flat, not every such curve was filed as active; inconclusive = small, poorly fitted or top-dose-only effect, or effect the other way, or a change in a side signal; the % refers to the signal ratio; also: % is scaled to controls: 0 for no effect and ±100 for the full control effect
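S3 HeLa stable clones carrying a lamin A-EGFP splicing minigene plus DsRed2 were seeded at 600 cells/well in Opti-MEM with 2% FBS, pin-dosed and incubated 48 h at 37°C. Acumen cytometry (488 nm) gave the GFP/RFP total-intensity ratio.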
HTT aggregate: qHTS Multiplex Assay to Identify Dual Action Probes in a Cell Model of Huntington: Aggregate Formation (GFP) | PC12 HttQ103-GFP aggregates, Acumen cytometry, 40 h | Potency, µM (titrated, usually from 46.1 µM), inactives show at the top dose activity change, negative = inhibition, hits mostly inhibitors | 220,000 tested, 1.1% active; also: % is scaled to controls: 0 for no effect and ±100 for the full control effect; nearly all actives have a fitted effect of over 60% in size
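Steps: seed 1500 PC12 HTTQ103-GFP cells/well; add tebufenozide, 100 nM final; add compound titration; add ATPLite reagent; quantify GFP aggregates by laser scanning cytometry.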
HPGD inh: qHTS Assay for Inhibitors of HPGD (15-Hydroxyprostaglandin Dehydrogenase) | 15-hydroxyprostaglandin dehydrogenase [NAD(+)] (Homo sapiens), P15428 | purified HPGD, NADH fluorescence kinetic, PGE2 substrate | Potency, µM, for the others: top-dose activity change, negative = inhibition, actives largely listed as inhibitors | 150,000 tested, 4.3% active | AID 894, 2007; active = well fitted inhibition curve with a large enough effect, not every such curve was filed as active; inconclusive = small, poorly fitted or top-dose-only effect, or another doubt; inactive = no such curve, though single readings can be large or run the other way; also: % is scaled to controls: 0 for no effect and ±100 for the full control effect
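20 nM HPGD preincubated 15 min at room temperature with compound in 50 mM Tris-HCl pH 8, 0.01% Tween 20. Started with 1 mM NAD+ and 30 uM prostaglandin E2; NADH fluorescence (360/450 nm) read 5 times over 30-s intervals, last minus first.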
ALDH1A1 block: qHTS Assay for Inhibitors of Aldehyde Dehydrogenase 1 (ALDH1A1); Aldehyde dehydrogenase 1A1 (Homo sapiens), P00352; Purified ALDH1A1, NADH fluorescence, propionaldehyde substrate; Potency, µM (doses to about 75.3 µM), for the others: at the highest dose activity, negative = inhibition, actives largely listed as inhibitors; 220,000 tested, 7.3% active; AID 1030, 2008; active = well fitted inhibition curve with a large enough effect, not every such curve was filed as active; inconclusive = small, poorly fitted or top-dose-only effect, or another doubt; inactive = no such curve, though single readings can be large or run the other way;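 also: plate controls were no enzyme wells and a reference inhibitor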
Target sequence (P00352 whole entry, looked up): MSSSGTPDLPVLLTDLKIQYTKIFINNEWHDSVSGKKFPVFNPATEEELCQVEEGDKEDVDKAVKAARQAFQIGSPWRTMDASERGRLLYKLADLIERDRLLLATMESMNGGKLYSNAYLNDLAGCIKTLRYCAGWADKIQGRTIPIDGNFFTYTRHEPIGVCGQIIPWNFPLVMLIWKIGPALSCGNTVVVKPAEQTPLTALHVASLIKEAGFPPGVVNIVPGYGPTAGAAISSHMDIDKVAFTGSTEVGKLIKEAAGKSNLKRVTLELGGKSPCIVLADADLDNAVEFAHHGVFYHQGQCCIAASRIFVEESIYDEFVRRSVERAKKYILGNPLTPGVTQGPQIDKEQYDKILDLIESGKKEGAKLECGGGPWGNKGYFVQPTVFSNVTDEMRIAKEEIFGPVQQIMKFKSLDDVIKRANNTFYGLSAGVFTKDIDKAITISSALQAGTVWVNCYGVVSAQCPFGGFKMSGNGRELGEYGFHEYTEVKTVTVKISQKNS
HTT cytoprotect: qHTS Multiplex Assay to Identify Dual Action Probes in a Cell Model of Huntington: Cytoprotection (ATP); PC12 HTT-Q103 induced, cytoprotection, ATP luminescence, 40 h; AID 1471, 2008; Potency, µM (top dose mostly 56.4 µM), without a hit: cytoprotection (ATP increase), hits mostly activators; 230,000 tested, 0.14% active; also: % of control where 0% means no effect; nearly all actives have a fitted effect of over 45% in size
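Rat PC12, Q103 Htt exon1-GFP fusion, ecdysone promoter; tebufenozide inducer 100 nM final; compound titration; qHTS, 1500 cells/well; ATPlite luminescent read.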
* hit, by the source's call; [ ] = remark or other dose. Unless noted, calls follow the shape of the dose curve; as a rule, active = well fitted curve in the direction sought with a large enough effect; inconclusive = small, poorly fitted or top-dose-only effect, or another doubt; inactive = no such curve, though single readings can be large; an effect the other way counts as inactive or inconclusive. Potency is read from the fitted curve at half-maximal effect.

Screening CCN(CC)C(=O)c1ccc(N2C(=O)C3CC=C(Cl)CC3C2=O)cc1 (configuration not stated) returned Lamin A splicing 6%, HTT aggregate 4%, HPGD inh 13µM*, ALDH1A1 block -6% and HTT cytoprotect -7%.
`CC(CCC(=O)O)C1CCC2C3CC[C@@H]4CCCC[C@@]4(C)C3CC[C@@]12C` (some centres not stated) gave Lamin A splicing inconclusive, HPGD inh -7% and ALDH1A1 block -1%.
Screening C[C@@H]1OC(=O)[C@H]2C[C@H]3CCCC[C@@H]3[C@@H](/C=C/[C@H]3CCC[C@H](C)N3C)[C@@H]12 returned ALDH1A1 block -6% and HTT cytoprotect -29%.
For C[C@H]1C(=O)O[C@H]2CCN3CC=C(COC(=O)[C@](C)(O)[C@@]1(C)O)[C@H]23 the results were HTT cytoprotect -18%.
Screening CN(CC(=O)N[C@H](CO)Cc1ccccc1)C(=O)[C@H](CCS(C)=O)NC(=O)[C@@H](N)Cc1ccc(O)cc1 (some centres not stated) returned ALDH1A1 block -4% and HTT cytoprotect -3%.
For Cc1ncc([N+](=O)[O-])n1CCN=[N+]=[N-] the results were HPGD inh -1%, ALDH1A1 block 9%[13.5 µM] and HTT cytoprotect -3%[10 µM].
Cc1ccc(-n2nc(C)c3c2OC(N)=C(C#N)C3c2cccs2)cc1 (configuration not stated) was read as Lamin A splicing -3%, HTT aggregate 17%, HPGD inh -13%, ALDH1A1 block 13µM* and HTT cytoprotect -2%[10 µM].
Screening O=[N+]([O-])c1cc2c(cc1CNCCc1ccc3c(c1)OCO3)OCO2 returned Lamin A splicing -10%, HTT aggregate 3%, HPGD inh -3%, ALDH1A1 block 28µM* and HTT cytoprotect 2%[10 µM].
Screening CCCCCOc1ccc(C)cc1CN(CCCl)CCCl returned HTT aggregate 2%[9.22 µM], ALDH1A1 block 20µM* and HTT cytoprotect 10%[10 µM].
Cc1onc(-c2ccccc2Cl)c1C(=O)NCc1ccccn1 was read as Lamin A splicing -4%, HTT aggregate 0.89µM*, HPGD inh -8%, ALDH1A1 block 11% and HTT cytoprotect 3%[0.074 µM].
O=Cc1cn(Cc2ccccc2[N+](=O)[O-])c2ccccc12 was read as Lamin A splicing inconclusive, HTT aggregate 14µM*, HPGD inh -12% and ALDH1A1 block 1.3µM*.
Screening Cc1ccc(CN2CCN(Cc3ccccc3F)CC2)cc1 returned Lamin A splicing -3%[46 µM], HTT aggregate 23%, ALDH1A1 block inconclusive and HTT cytoprotect -46%.
Screening CCCCN1C(=O)/C(=C/c2ccc(N(C)C)cc2)C(=O)N(Cc2ccco2)C1=O returned Lamin A splicing 5%, HTT aggregate 27%, HPGD inh 25µM*, ALDH1A1 block 0.71µM* and HTT cytoprotect 13%.
For CCC(C)C(=O)OC1C(O)C2C(CN3CC(C)CCC3[C@]2(C)O)C2C[C@]34O[C@@]5(O)C(OC(=O)C(C)(O)C(C)O)CCC3(C)C5C(OC(C)=O)C(OC(C)=O)C4[C@@]21O (some centres not stated) the results were HPGD inh -8%, ALDH1A1 block 9% and HTT cytoprotect 6%.
For C=CC(N)=O the results were HPGD inh -3%, ALDH1A1 block 25% and HTT cytoprotect inconclusive.
Screening O=C1/C(=C/c2cccnc2)SC(=NCc2ccccc2)N1Cc1ccccc1 returned Lamin A splicing inconclusive, HTT aggregate inconclusive, ALDH1A1 block 0.56µM* and HTT cytoprotect -44%.
`COc1ccc(C(=O)C(Cc2ccccc2)N(C)C)cc1` (configuration not stated) gave Lamin A splicing -7%, HTT aggregate -25%, HPGD inh -4%, ALDH1A1 block 28µM* and HTT cytoprotect -7%[0.074 µM].
Screening CC(C)(C)c1ccc(C(=O)NC(=S)Nn2cnnc2)cc1 returned Lamin A splicing -7%, HTT aggregate -2%, ALDH1A1 block 9.5µM* and HTT cytoprotect -16%[10 µM].
`C=CCN1C(=O)NC(=O)/C(=C/c2ccoc2)C1=O` gave Lamin A splicing inconclusive, HTT aggregate 17%, HPGD inh 25µM*, ALDH1A1 block inconclusive and HTT cytoprotect -43%[10 µM].
